Results: PubChem BioAssay AID651957 (The Scripps Research Institute Molecular Screening Center, 2012)
Screen size: about 370,000 compounds; about 620 (0.17%) were called active. For the sample, actives were picked, then their nearest neighbours and some compounds at random. Unmarked numbers belong to inactive results.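 How the source made its calls: active means inhibition above the mean inhibition of all tested compounds plus 3 SD, set per campaign (cut at about 52% in these data); inactive means the rest.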

molecular target: Nuclear receptor coactivator 2 (Homo sapiens) (UniProt Q15596); assay: decrease of SRC2 fusion reporter luminescence – cell-based, SRC2 inhibitor project, primary screen (AID 651957); conditions: HEK293 GAL4-SRC2 luciferase reporter, at 9 µM, stronger effect = higher value;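 further: 0% = DMSO treated cells and 100% = cells given Gossypol at 36 µM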
Sequence (Q15596 whole entry, looked up, the tested form may be a part): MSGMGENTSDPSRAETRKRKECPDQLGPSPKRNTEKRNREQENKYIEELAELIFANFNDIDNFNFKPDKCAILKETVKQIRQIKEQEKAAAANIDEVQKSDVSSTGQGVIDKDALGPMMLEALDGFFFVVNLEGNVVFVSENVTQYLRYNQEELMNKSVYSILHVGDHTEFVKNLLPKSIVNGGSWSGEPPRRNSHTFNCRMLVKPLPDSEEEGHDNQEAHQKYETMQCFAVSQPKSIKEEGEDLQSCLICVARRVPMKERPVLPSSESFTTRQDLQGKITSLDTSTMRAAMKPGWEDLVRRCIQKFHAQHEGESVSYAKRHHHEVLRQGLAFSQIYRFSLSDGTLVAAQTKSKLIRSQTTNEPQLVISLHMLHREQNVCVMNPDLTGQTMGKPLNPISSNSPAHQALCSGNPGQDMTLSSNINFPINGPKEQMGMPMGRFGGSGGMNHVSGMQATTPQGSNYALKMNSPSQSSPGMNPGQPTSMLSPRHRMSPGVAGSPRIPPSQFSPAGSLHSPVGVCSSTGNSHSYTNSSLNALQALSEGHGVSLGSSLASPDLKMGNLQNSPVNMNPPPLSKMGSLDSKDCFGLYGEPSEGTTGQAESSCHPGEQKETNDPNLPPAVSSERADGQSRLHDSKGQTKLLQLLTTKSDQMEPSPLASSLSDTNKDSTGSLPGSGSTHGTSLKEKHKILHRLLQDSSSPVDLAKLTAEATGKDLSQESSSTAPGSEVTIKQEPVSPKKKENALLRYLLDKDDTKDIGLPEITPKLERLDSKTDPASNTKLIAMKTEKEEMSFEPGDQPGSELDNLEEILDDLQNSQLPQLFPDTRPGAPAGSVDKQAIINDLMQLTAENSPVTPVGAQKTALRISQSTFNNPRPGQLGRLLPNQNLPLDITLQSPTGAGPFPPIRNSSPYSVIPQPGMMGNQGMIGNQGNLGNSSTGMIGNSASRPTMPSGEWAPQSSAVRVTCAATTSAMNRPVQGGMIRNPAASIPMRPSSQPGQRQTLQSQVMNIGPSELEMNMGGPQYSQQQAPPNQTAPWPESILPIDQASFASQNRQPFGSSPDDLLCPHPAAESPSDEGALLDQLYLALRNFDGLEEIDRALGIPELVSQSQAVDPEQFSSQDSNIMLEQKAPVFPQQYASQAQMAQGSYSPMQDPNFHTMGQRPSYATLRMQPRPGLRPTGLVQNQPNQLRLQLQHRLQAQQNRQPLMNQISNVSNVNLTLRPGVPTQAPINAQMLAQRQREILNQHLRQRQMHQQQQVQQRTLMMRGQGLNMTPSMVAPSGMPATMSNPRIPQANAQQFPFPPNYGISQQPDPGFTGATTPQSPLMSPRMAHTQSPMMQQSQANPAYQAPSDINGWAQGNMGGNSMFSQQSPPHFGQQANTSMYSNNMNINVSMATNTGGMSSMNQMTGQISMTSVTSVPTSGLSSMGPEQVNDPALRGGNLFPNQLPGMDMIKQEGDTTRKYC

Structure (SMILES)	inhibition
O=C(O)C1C2C=CC(C2)C1C(=O)N1CCN(CCO)CC1 (stereo not given)	-0.51%
COc1ccc(CN2C(=O)N3Cc4cc(OC)ccc4C3CS2(=O)=O)cc1 (stereo not given)	15.8%
Clc1ccc(C(Cn2ccnc2)OCc2ccsc2Cl)c(Cl)c1 (stereo not given)	7.22%
CCOC(=O)C1CCCN(C(=O)c2cccc3ccccc23)CC1 (stereo not given)	7.84%
Cc1cc(Nc2ccccc2)n(C(=O)c2ccc(N)cc2)n1	62% (active)
CCNC(=S)N1CCC(c2nc3cc(C)c(C)cc3[nH]2)CC1	-32.6%
COc1cc(Cl)c(C)cc1NC(=O)COC(=O)c1cc(SC)ccc1Cl	-3.4%
COc1ccc(S(=O)(=O)Nc2ccc(F)cc2)c(C)c1C	-27.1%
Cc1csc(NC(=O)CN2CCCCCC2)n1	-13.9%
Cc1cccc(NC(=O)c2nc(S(=O)(=O)Cc3ccccc3)ncc2Cl)c1	64.1% (active)
CCCCOCCCNC(=O)C[C@H]1C[C@@]2(C(=O)OC)C(=C[C@H](C(C)(C)C)O[C@@H]2C)N(CCc2ccc(OC)c(OC)c2)C1=O	1.08%
Cc1ccc(NC(=O)Nc2cc(C)nn2-c2ccccc2)cc1	-32.3%
CC(OC(=O)CN1C(=O)C2CCCCC2C1=O)C(=O)Nc1ncc(Cl)cc1Cl (stereo not given)	1.55%
O=C(OC12CC3CC(CC(C3)C1)C2)c1ccc(NCc2cc(O)ccc2O)cc1	84.2% (active)
Cc1ccc2oc(=O)c3cnn(CC(=O)N(Cc4ccco4)C4CCCCC4)c3c2c1	-25.6%
CC(=O)NCc1ccc(S(=O)(=O)NC2CCN(Cc3ccccc3)CC2)cc1	6.61%
CC1(C)CC(N2CCN(C(c3ccccc3)c3ccccc3)CC2)=CC(=[N+]2CCCCC2)C1	24.5%
Cc1cccc(CS(=O)(=O)c2ncc(Cl)c(C(=O)Nc3ccc(F)cc3)n2)c1	62.1% (active)
COCCCNC(=O)C[C@H]1C[C@@]2(C(=O)OC)C(=C[C@H](C(C)(C)C)O[C@@H]2C)N(Cc2ccc(Cl)cc2Cl)C1=O	16.8%
COC(=O)C1=C(C)N(Cc2cccc(C(F)(F)F)c2)C(=NCc2ccccc2)NC1c1ccc(Cl)cc1 (stereo not given)	-0.5%
COc1ccc(C(=O)Nc2ccccc2C(=O)N/N=C/c2ccc(O)c(OC)c2)cc1	55% (active)
Cc1noc(C)c1NC(=O)Nc1ccc2c(c1)C(=O)N([C@H](C)CO)C[C@H](C)[C@H](CN(C)Cc1ccncc1)OCCCC[C@@H](C)O2	5.48%
Cc1ccc(CS(=O)(=O)c2ncc(Cl)c(C(=O)Nc3nnc(C)s3)n2)cc1	64% (active)

Structure (SMILES)	inhibition
CCOC(=O)c1sc(N)c(C#N)c1COC(=O)C1=COCCO1	7.27%
C#CCNC(=O)C[C@H]1C[C@@]2(C(=O)OC)C(=C[C@H](C(C)C)O[C@@H]2C2CC2)N(Cc2ccco2)C1=O	14.7%
C[C@H](NC(=O)C1CC(=O)N(c2ccc3c(c2)OCO3)C1)C(=O)NCc1ccco1 (stereo not given in full)	-21.3%
CC1(C)Cc2c(sc3nc(SCC(=O)NCc4ccccc4)n(-c4ccccc4)c(=O)c23)CS1	-9.11%
O=C1NC(c2ccccc2)CCC1(Cl)Cl (stereo not given)	-13.7%
OCCCNc1nccc(-c2cc(Nc3cccc(Cl)c3)ncn2)n1	56.3% (active)
CC(C)(C)OC(=O)NCc1cc(F)ccc1/C=C/S(=O)(=O)NCCc1ccccc1	4.87%
CCCCCCCCN1C(=O)[C@@H](CC(=O)NCCCC)C[C@@]2(C(=O)OC)C1=C[C@H](C(C)(C)C)O[C@@H]2C	-9.63%
CC(=O)Nc1ccc(NC(=O)C(C)n2c3ccccc3c3nc(=O)cc(C)n32)cc1 (stereo not given)	-6.71%
C[C@H]1CCC/C=C/C(=O)c2c(O)cc(O)cc2CC(=O)O1	64.6% (active)
O=C(OC12CCCN(C1)/C(=C/c1ccccc1)C2)c1ccco1 (stereo not given)	9.76%
CCC(C)(C(=O)NC1CCCCC1)N(C)C(=O)c1ccc2c(c1)OCO2 (stereo not given)	-11.6%
O=C(Nc1nc2ccc(Cl)cc2s1)c1cc(-c2ccc(Cl)cc2)nc2ccccc12	-2.88%
O=C1NC(c2ccccc2)Oc2ccccc21 (stereo not given)	-0.1%
COc1ccc(N2CCN(CCNS(=O)(=O)c3ccc([N+](=O)[O-])cc3)CC2)cc1	9.36%
COc1cccc(CN2CCN(Cc3ccc4cccc(F)c4n3)CC2CCO)c1 (stereo not given)	-4.49%
CCOC(=O)CN(C(=O)COc1nc(C)cc(C)c1C#N)c1ccc(Cl)cc1	-18%
COc1ccc2c(c1)CCC/C2=N\OC(=O)c1ccccc1F	4.64%
O=S1(=O)c2c(NCc3ccco3)cccc2Oc2ccccc2CN1Cc1cn(Cc2cccc(C(F)(F)F)c2)nn1	4.32%
Cc1nc(N)nc(SCc2ccc([N+](=O)[O-])cc2)c1N	-3.96%
COc1cccc(N(C)C(=O)[C@@H](C)[C@@H](O)c2ccc3ccccc3c2)c1	-32.8%
N#C/C(=C/c1ccc(Cl)cc1)NC(=O)c1ccccc1	-29%
O=S1(=O)c2ccc(Br)cc2OC[C@@H](Cc2ccccc2)N1Cc1cn(Cc2ccco2)nn1	-13.6%

Structure (SMILES)	inhibition
CCOC(=O)N1CCN(C(=O)C[C@H]2C[C@@]3(C(=O)OC)C(=C[C@H](C(C)(C)C)O[C@@H]3C)N(Cc3ccc(Cl)cc3Cl)C2=O)CC1	23.9%
COC[C@@H]1CCCN1c1ccc2c(c1)O[C@H](C)CCN(C1CC1)S2(=O)=O	14.3%
COc1ccc(/C=C2/SC(=O)N(CCCCCC(=O)Nc3ccccc3C(=O)O)C2=S)cc1	58.3% (active)
CC(=O)c1cc(-c2ccc3ccccc3c2)c(=O)n2c1CCC2	-32.7%
O=c1oc2ccccc2cc1-c1cn(-c2ccccc2)c(=S)[nH]1	80.4% (active)
Cc1nc(-c2ccccc2)cn2c1nc1ccccc12	7.57%
COc1cc(F)ccc1-c1cc(C(=O)NCC2CCCCC2)[nH]n1	-20%
C=CCn1c(C)cc(C2=NNC(=NCC)SC2)c1C	84.4% (active)
CC(=O)OC12CCCN(C1)/C(=C/c1ccncc1)C2 (stereo not given)	12.7%
Cc1ccc(C(=O)N(Cc2ccccn2)CC2CCCO2)cc1 (stereo not given)	-16.2%
Cc1ccc(C2=CCN(C)C(=O)N2c2ccc(Cl)cc2)cc1	30.5%
Cc1ccc2nc(-c3ccccc3)c(CC3CCCCC3)n2c1	-25.6%
C=CCOc1ccc(/C=C2\SC(=S)N(CCC(=O)O)C2=O)cc1	85.7% (active)
CCC(C)(C)c1ccc(Oc2ccc(NC(=O)COC(=O)C3=COCCO3)cc2)cc1	56.6% (active)
Cc1ccsc1C(=O)OCC(=O)c1cc(C)n(CC2CCCO2)c1C (stereo not given)	73.2% (active)
Cc1ccc(CS(=O)(=O)CCC(=O)NC2CC2)cc1	-50%
Cn1c(Nc2ccccc2)cc(=O)n(C)c1=O	-0.54%
O=C(CCS(=O)(=O)c1ccccc1)Nc1ccc(Cl)c(Cl)c1	-2.79%
C=CCN1C(=O)[C@H](CC(=O)NCCCN2CCCC2=O)[C@@]2(C(=O)OCC)CCCC=C12	-13.7%
OCCN1CCN(C(=S)c2ccc(-c3ccccc3)cc2)CC1	71.1% (active)
COc1ccc2cc(C(=O)O)n(CC(=O)c3ccccc3)c2c1	-12.1%
CC(C)CC(CCc1ccccc1)OS(N)(=O)=O (stereo not given)	-15.3%
COC(=O)c1ccc(CN2C(=O)[C@]3(OCCC=C[C@H]3C)c3c(Br)cccc32)cc1	4.53%

Structure (SMILES)	inhibition
COc1ccc2c(c1)CN1CN(CCc3ccccc3)S(=O)(=O)CC21 (stereo not given)	5.4%
O=C(CN1C(=O)c2ccccc2S1(=O)=O)N1CCc2ccccc21	73.3% (active)
COCCC(=O)Nc1ccc2c(c1)CN(C(=O)CCOC)CC2	9.25%
Cc1ccc(NC(=O)CCOc2ccccc2)cc1S(=O)(=O)Nc1ccccc1Cl	9.26%
O=C(C1CCN(S(=O)(=O)c2ccccc2)CC1)N1CCN(C2CCCCC2)CC1	14.3%
O=C1NC(c2ccccc2)Cc2ccncc21 (stereo not given)	58.9% (active)
COc1ccc(CCOC2OC(CO)C(OC(=O)/C=C/c3ccc(O)c(OC)c3)C(O[C@H]3O[C@@H](C)[C@H](O)[C@@H](O)[C@H]3O)C2O)cc1O (stereo not given in full)	-2.46%
CC(CCN1CCC(C(O)(c2ccccc2)c2ccccc2)CC1)Oc1ccc(Cl)cc1 (stereo not given)	-21.2%
COc1ccc(N2c3ccccc3CN(Cc3ccccc3)[C@@H](C)[C@H]2Cc2ccc(-c3ccccc3)cc2)cc1	-9.73%
O=C(COC(=O)c1cnccn1)Nc1ccc(Cl)cc1C(F)(F)F	-47.6%
Cc1ccc(-c2cn3cc(C)ccc3n2)cc1	72.6% (active)
COc1ccccc1CNC(=O)C1CCN(S(=O)(=O)c2ccc3c(c2)OCCO3)CC1	-1.43%
CN(c1ccc2nc3ccccc3c(=O)n2n1)C1CCCCC1	72.1% (active)
CCCOc1ccc(F)cc1-c1cc(C(=O)Nc2ccc(F)cc2)[nH]n1	0.04%
Clc1ccc(Cl)c(Oc2ccc(Oc3nc(Cl)ccc3Cl)cc2)n1	-10%
CCOC(=O)[C@@]12CN(C(=O)OC(C)(C)C)CC=C1N(Cc1ccc(OC)cc1)C(=O)[C@H]2CC(=O)NCc1ccc(OC)c(OC)c1	-4.35%
CCCCn1c(N)c(N(CC)C(=O)c2ccc(N(C)S(=O)(=O)c3ccc(C)cc3)cc2)c(=O)[nH]c1=O	-16.6%
CC(C)Cc1nc(Nc2ccc(S(=O)(=O)N3CCCC3)cc2)c2nnn(Cc3ccccc3)c2n1	-14.5%
O=C(CSc1nnc(-c2ccccn2)n1-c1ccccc1)Nc1ccc2cn[nH]c2c1	-5.6%
c1csc(-c2nnc(SCc3nc4ccccc4[nH]3)o2)c1	4.24%
Cc1ccccc1CN1CCCCC(NC(=O)c2cccc(C#N)c2)C1=O (stereo not given)	-18.3%
